{"source": "PubChem BioAssay (NCI)", "note": "Values joined by “and” are separate entries in the source; they are usually repeats but may differ in a detail not shown here. Identical values can stand only once. This is part of a sample that, as a whole, favours compounds with a hit. Of some 83,000 tested, about 20% had one in any assay.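 Testing used 96-well plates and a 48-hour single-concentration exposure. Example: -40 means 40% of the starting cells died.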 Unmarked numbers belong to inactive results. Active and inactive are the calls of the source. The calls were made as follows: active = growth percent below 10; inactive = the rest.", "data": [{"system": "MDA-MB-468 breast", "experiment": "NCI-60 one-dose screen, 48 h (100 = growth as untreated, 0 = no growth, -100 = all killed)", "settings": "10 µM unless noted", "values": [{"smiles": "O=[N+]([O-])C1=C(c2ccccc2)SC=C(c2ccccc2)S1", "growth": "72.7%"}, {"smiles": "O=C(Nc1cccc(C(F)(F)F)c1)c1cc(-c2ccc(F)cc2F)ccc1O", "growth": "-5% (active)"}, {"smiles": "Cc1cc(C)c2c(n1)sc1c(Nc3ccc(OCc4ccccc4)cc3)ncnc12", "growth": "101%"}, {"smiles": "NC1=C(Br)C(=O)c2ncccc2C1=O", "growth": "-14.8% (active)"}, {"smiles": "Oc1ccc(N=Cc2ccc(OCc3ccccc3)cc2)cc1", "growth": "97.6%"}, {"smiles": "CCCCCCN(CCCCCC)CC(O)c1ccc2c3c(cccc13)CC2", "note": "(stereo unspecified)", "growth": "55.6%"}, {"smiles": "COc1ccc(CNCCCN2C(=O)c3ccc4c5c(ccc(c35)C2=O)C(=O)N(CCCNCCCCNCCCN)C4=O)c(OC)c1OC", "growth": "-85.6% (active)"}, {"smiles": "O=C1C2=C(Nc3cc([N+](=O)[O-])ccc3N2)OC1c1c2ccccc2cc2ccccc12", "note": "(stereo unspecified)", "growth": "37.3%"}, {"smiles": "O=C(CN1CCN(c2cc3c(cc2F)c(=O)c(C(=O)O)cn3C2CC2)CC1)Nc1nc(-c2ccccc2)cs1", "growth": "37.4%"}, {"smiles": "CC(=O)O[C@H]1CC[C@@]2(C)C(=CC[C@@H]3[C@@H]2CC[C@]2(C)C(c4cccnc4)=CC[C@@H]32)C1", "growth": "26.5%"}, {"smiles": "COc1cccc(C(=O)NC(c2ccc(C)cc2)c2cc(Cl)c3cccnc3c2O)c1", "note": "(stereo unspecified)", "growth": "-8.72% (active)"}, {"smiles": "COC1C(O)CC(OC2CC(OC3CC(O[C@@H]4C(=O)c5c(cc6cc(OC7CC(OC8CC(O)C(O)C(C)O8)C(O)C(C)O7)c(C)c(O)c6c5O)CC4[C@H](OC)C(=O)C(C)=O)OC(C)C3O)OC(C)C2O)OC1C", "note": "(stereo partly specified)", "growth": "-64.7% (active)"}, {"smiles": "CCOC(=O)C1=C(CSC(=S)N(C2CCCCC2)C2CCCCC2)N(C)C(=O)NC1c1ccccc1", "note": "(stereo unspecified)", "growth": "47.3%"}, {"smiles": "O=C(S)CNC(=O)c1ccccc1", "growth": "95.7%"}, {"smiles": "COc1ccc(NC(=O)c2ccoc2COc2ccccc2)cc1", "growth": "116%"}, {"smiles": "O=S(=O)(Nc1ccccc1Cl)c1ccc(-c2cnc(C3CC3)o2)cc1", "growth": "6.43% (active)"}, {"smiles": "Cc1nc2ccccc2c(/C=C/c2ccccc2)c1C(=O)/C=C/c1ccc(C(F)(F)F)cc1", "growth": "-67.8% (active)"}, {"smiles": "O=c1c2c(c3ccccc3n1-c1ccccc1)NC(=S)NC2c1ccccc1", "note": "(stereo unspecified)", "growth": "74.4%"}, {"smiles": "COc1ccc(C(=O)/C=C/c2ccc(N3CCCCC3)cc2)cc1OC", "growth": "61.8%"}, {"smiles": "N#Cc1cnc2cc(OC[C@@H](O)CO)c(NC(=O)CC3CSSC3)cc2c1Nc1ccc(OCc2cccc(F)c2)c(Cl)c1", "growth": "-74.8% (active)"}, {"smiles": "Cc1nn(-c2ccccc2)nc1C(=O)Nc1ccccc1C(=O)NCC1CC1", "growth": "107% and 87.5%"}, {"smiles": "C=C(C)[C@@H]1CC[C@]2(C(=O)OC)CC[C@]3(C)[C@H](CC[C@@H]4[C@@](C)(CC/C(N)=N/O)[C@H](C(=C)C)CC[C@]43C)[C@@H]12", "growth": "99.5%"}, {"smiles": "CN(Cc1cccc(C(F)(F)F)c1)C(=O)[C@@H](CC(=O)N1CCC(N2CCCCC2)CC1)N1C(=O)[C@@H](N2C(=O)OC[C@@H]2c2ccccc2)[C@H]1/C=C/c1ccccc1", "growth": "60.5%"}, {"smiles": "N#Cc1cc(-c2ccnc(Nc3ccc(NC(=O)CCl)cc3)n2)ccc1N1CCCC1", "growth": "-45.9% (active)"}, {"smiles": "CC1(C)N=C(N)N=C(N)N1c1cccc(/C=C/C=C/c2cccc([N+](=O)[O-])c2)c1", "growth": "16.2%"}, {"smiles": "C[C@@H]1CC[C@@H]2[C@@H]1[C@H](OC(=O)/C=C/c1ccccc1)[C@]1(C3CCCCC3)C[C@@H](OC(=O)CO)[C@@]2(C)O1", "growth": "74.1%"}, {"smiles": "CCOC(=O)c1sc2nc(-c3cccc(OC)c3)nc(N3CCOCC3)c2c1C", "growth": "81.2%"}, {"smiles": "CCN(CC)CCN1C(=O)c2c(c(C)c3c(oc4cc(O)ccc43)c2C)C1=O", "growth": "96.3%"}, {"smiles": "CN(C)CC(C)(CN(C)C)C(=O)/C=C/c1c(Cl)cccc1Cl", "growth": "-82.6% (active)"}, {"smiles": "Clc1ccc(N/N=C(\\c2ccccc2)c2ccccn2)nc1", "growth": "-24.9% (active)"}, {"smiles": "N=C(N)c1ccc(-c2ccc(-c3ccc(Cl)cc3)o2)nc1", "growth": "-88.7% (active)"}, {"smiles": "CSc1nc2[nH]ncc2c(=O)[nH]1", "growth": "92.6%"}, {"smiles": "CN1CCN(c2ccc(Nc3ncc4[nH]c(=O)n(Cc5ccccc5N)c4n3)cc2)CC1", "growth": "111%"}, {"smiles": "c1ccc2c(c1)Sc1ccccc1S2", "growth": "93.7%"}, {"smiles": "CCCCOCCOCCOCc1cc2c(cc1Br)OCO2", "growth": "102%"}, {"smiles": "N#Cc1c(-c2cccc(F)c2)cc(-c2cccnc2)[nH]c1=O", "growth": "106%"}]}]}
